Experimental data as given in the supplement of paper PMC6555819.

What was measured:
Assay in all cases: PBM binding z-score (relative to random genomic background probes); higher = stronger binding; sequences stand for … in GC…GCGATTGACAGCGTAGAATGAAGG
[1] = system: PPARg:RXRa DBDmut IVT, anti-RXR (DBD mutation: RXRa K156A/R161A, NR concentration 270 nM, RXRa partner concentration 90 nM)
Summary of the method: (§1)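 Antibodies against each partner of ligand-free nuclear receptor dimers (one per run) detected binding on custom Agilent 4×180K protein-binding microarrays after 1 h incubation. The double-stranded probes had 34-nt variable regions carrying direct-repeat seeds, single-nucleotide variants, half-site ablations and random human genomic background sequences. Binding z-scores, from regression-normalized fluorescence, use the random background probes as reference.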

[2] = system: PPARg:RXRa IVT, anti-PPARg (NR concentration 270 nM, RXRa partner concentration 90 nM)
Summary of the method: as §1

[3] = system: PPARg DBDmut:RXRa IVT, anti-PPARg (DBD mutation: PPARg1 K132A/R137A, NR concentration 270 nM, RXRa partner concentration 90 nM)
Summary of the method: as §1

[4] = system: PPARg DBDmut IVT, anti-PPARg (DBD mutation: PPARg1 K132A/R137A, NR concentration 270 nM)
Summary of the method: as §1

[5] = system: PPARg homodimer (NR concentration 180 nM)
Summary of the method: as §1

[6] = system: PXR:RXRa (NR concentration 270 nM, RXRa partner concentration 90 nM)
Summary of the method: as §1

[7] = system: PXR homodimer (NR concentration 270 nM)
Summary of the method: as §1

[8] = system: RARa:RXR (NR concentration 270 nM, RXRa partner concentration 90 nM)
Summary of the method: as §1

[9] = system: RARa homodimer (NR concentration 270 nM)
Summary of the method: as §1

[10] = system: RARb:RXRa (NR concentration 270 nM, RXRa partner concentration 90 nM)
Summary of the method: as §1

[11] = system: RARb homodimer (NR concentration 270 nM)
Summary of the method: as §1

[12] = system: RARg:RXRa (NR concentration 270 nM, RXRa partner concentration 90 nM)
Summary of the method: as §1

[13] = system: RARg homodimer (NR concentration 270 nM)
Summary of the method: as §1

[14] = system: RXRa DBDmut IVT, anti-RXR (DBD mutation: RXRa K156A/R161A, NR concentration 90 nM)
Summary of the method: as §1

[15] = system: RXRa homodimer (NR concentration 180 nM)
Summary of the method: as §1

[16] = system: THRa:RXRa (NR concentration 90 nM, RXRa partner concentration 90 nM)
Summary of the method: as §1

[17] = system: THRa homodimer (NR concentration 90 nM)
Summary of the method: as §1

[18] = system: VDR homodimer (NR concentration 270 nM)
Summary of the method: as §1

Sequence | PBM binding z-score [1] | PBM binding z-score [2] | PBM binding z-score [3] | PBM binding z-score [4] | PBM binding z-score [5] | PBM binding z-score [6] | PBM binding z-score [7] | PBM binding z-score [8] | PBM binding z-score [9] | PBM binding z-score [10] | PBM binding z-score [11] | PBM binding z-score [12] | PBM binding z-score [13] | PBM binding z-score [14] | PBM binding z-score [15] | PBM binding z-score [16] | PBM binding z-score [17] | PBM binding z-score [18]
TCTAGTTGCTCAAAGGTCACACACTCGAAATGCG | 2.7 | 3.98 | 1.38 | 1.19 | 3.79 | 5.31 | 1.24 | 5.48 | 2.63 | 4.94 | 5.02 | 5.93 | 5.78 | 1.88 | 6.66 | 3.76 | 1.89 | 2.12
GCTAGCAGGCCACTTGGGTCACTCAATGACGGGC | 1.43 | 1.32 | -1.04 | -0.967 | -0.431 | 0.269 | -0.237 | 0.575 | -0.207 | 1.34 | 2.08 | 1.11 | 1.41 | -0.454 | 0.892 | 1.67 | 0.36 | 0.24
ATCGAAAGGTCCTGAGGTGAGTATACAGAAAGGC | -0.172 | 0.777 | 0.834 | 0.602 | 0.413 | 0.102 | -0.0977 | 0.895 | 0.0282 | 1.12 | 1.02 | 1.36 | 0.977 | -0.513 | 1 | 1.98 | 0.778 | -0.0485
TTACCAAGGTGAGCTAAGGTCGTTGATCCAACTC | 1.04 | 1.93 | -0.698 | -0.173 | 0.0568 | 4.6 | 0.308 | 2.41 | -1.25 | 1.91 | 1.72 | 1.56 | 1.15 | -0.158 | 1.65 | 4.71 | 2.41 | 1.29
TCGAGTAGGATACCAATGGGGCATTCAGCTTTCT | 1 | -0.141 | -0.244 | -1.29 | -1.04 | -0.677 | -0.988 | -1.18 | -1.27 | -0.402 | -0.451 | -0.58 | -0.482 | 0.0326 | -0.263 | -1.38 | -1.03 | -1.09
ACTATTAGTAGACTTAGGGCAACCGATACGACGC | 0.187 | 0.601 | 0.838 | 1.02 | 0.603 | 0.0648 | 0.218 | 0.0539 | 0.917 | 0.609 | 0.674 | 0.363 | 0.941 | 0.409 | 0.292 | 0.596 | 0.558 | 0.227
ATCTCTAGGTAAAGATAGTGCAGTGAATGCAAAT | 1.33 | 1.62 | 0.773 | 0.751 | -0.52 | -0.0642 | -0.041 | 0.189 | 0.661 | -0.164 | -0.372 | 0.0561 | 0.36 | -0.368 | 0.254 | 0.223 | -0.337 | -0.144
GGAACGAGGGCCAGTTGATAGCAGAGTTTGATGG | 0.134 | -0.54 | -0.953 | -0.88 | -0.513 | -0.515 | -0.158 | -0.522 | -1.03 | 0.217 | 0.014 | -0.18 | 0.0481 | -0.0614 | 0.143 | -0.74 | -0.812 | -0.327
ATTAGCAGGCCAAGGGTCACTCAAGATTAGTCCG | 0.795 | 3.76 | 0.0508 | 0.161 | 1.61 | 3.2 | -0.179 | 4.06 | 0.0408 | 3.62 | 3.64 | 4.22 | 3.71 | 0.43 | 4.3 | 2.7 | 0.321 | 0.941
TCTATTAGTTGAAGGGCAACCAACGAGTCCGTTT | 2.05 | 0.417 | 0.246 | 1.16 | 0.593 | 0.786 | 0.837 | 0.718 | 1.55 | 1.46 | 1.4 | 0.447 | 0.495 | 1.46 | 0.529 | 0.101 | 0.123 | 0.984
CAGCCTAGGTCAGGGCCAGTAAAGGAGGAACGTT | 1.26 | 1.51 | -1.63 | -1.14 | 0.652 | 0.328 | -0.795 | 1.08 | 0.335 | 3.49 | 2.33 | 2.7 | 3.44 | -0.0941 | 1.55 | 1.86 | 0.361 | -0.267
CCAGACAGGTGAGAGGGTAACTCAGCCTCGATTA | 0.762 | 1.58 | -0.651 | -0.852 | 0.818 | -0.0811 | -0.117 | 0.443 | 0.0595 | 0.951 | 1.02 | 0.576 | 0.626 | -0.231 | 0.666 | 0.388 | 0.0769 | 0.287
CCTCGGAGGCCAACAGGAGGTCAGAGCTGCCAGA | -0.0138 | 0.518 | -0.818 | -1.87 | 1.58 | 2.35 | 0.122 | 2.83 | 0.23 | 2.98 | 3.63 | 4.76 | 3.41 | -0.221 | 2.34 | 2.41 | 0.431 | 0.821
ATCGAAAGGTCGAAGGTGAATATACCCACCCGAA | 0.205 | 2.75 | 0.488 | 1.25 | 2.07 | 3.5 | 0.328 | 5.15 | 0.699 | 4.04 | 2.61 | 4.63 | 3.68 | 1.35 | 5.69 | 2.52 | 0.227 | 0.834
TCTAGTTGGTCAAAGGTCACAGACTCGAAATGCG | 3.8 | 6.51 | 1.4 | 1.43 | 5.86 | 6.19 | 1.54 | 7.67 | 3.5 | 5.12 | 5.18 | 7.34 | 6.39 | 1.36 | 8.58 | 4.16 | 1.98 | 2.22
